From the supplement of paper PMC6555819

How the values were obtained:
Assay in all cases: PBM binding z-score (relative to random genomic background probes); higher = stronger binding; sequences stand for … in GC…GCGATTGACAGCGTAGAATGAAGG
[1] = test system: RARb homodimer (NR concentration 270 nM)
Method in brief: (§1)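 Antibodies against each partner of ligand-free nuclear receptor dimers (one per run) detected binding on custom Agilent 4×180K protein-binding microarrays after 1 h incubation. The double-stranded probes had 34-nt variable regions carrying direct-repeat seeds, single-nucleotide variants, half-site ablations and random human genomic background sequences. Binding z-scores, from regression-normalized fluorescence, use the random background probes as reference.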

[2] = test system: RARg:RXRa (NR concentration 270 nM, RXRa partner concentration 90 nM)
Method in brief: as §1

[3] = test system: RARg homodimer (NR concentration 270 nM)
Method in brief: as §1

[4] = test system: RXRa DBDmut IVT, anti-RXR (DBD mutation: RXRa K156A/R161A, NR concentration 90 nM)
Method in brief: as §1

[5] = test system: RXRa homodimer (NR concentration 180 nM)
Method in brief: as §1

[6] = test system: THRa:RXRa (NR concentration 90 nM, RXRa partner concentration 90 nM)
Method in brief: as §1

[7] = test system: THRa homodimer (NR concentration 90 nM)
Method in brief: as §1

[8] = test system: VDR:RXRa (NR concentration 270 nM, RXRa partner concentration 90 nM)
Method in brief: as §1

[9] = test system: VDR homodimer (NR concentration 270 nM)
Method in brief: as §1

Sequence | PBM binding z-score [1] | PBM binding z-score [2] | PBM binding z-score [3] | PBM binding z-score [4] | PBM binding z-score [5] | PBM binding z-score [6] | PBM binding z-score [7] | PBM binding z-score [8] | PBM binding z-score [9]
TAGCCTAGGTCATGGGCCATTATACCACGCGAAC | 3.25 | 4.27 | 4.52 | 0.45 | 3.75 | 3.17 | 1.37 | 2.27 | 0.862
CATACAGGGTCAGCCAGGCCAGAGTAGGGACGGC | 3.14 | 4.58 | 4.31 | 1.4 | 4.58 | 3.36 | 1.19 | 4.58 | 1.78
ACTGTTAGTTGAGACGAGGGCAACCGATAGGTTG | 1.26 | 0.764 | 1.13 | 0.337 | 0.451 | 2.63 | 0.349 | 0.595 | 0.808
CGTCCAAGGGCAAGGTCAGTGAAAGAGACTCGAA | 3.82 | 3.23 | 4.43 | 1.07 | 2.23 | 2.9 | 1.11 | 1.59 | 1.21
TCGAGTAGGTAACCAATGGGGCATTCAGCTTTCT | -0.0946 | -0.146 | -0.427 | 0.00393 | 0.0647 | 0.124 | -0.752 | -0.172 | -0.729
ATATGTAGGTTAGCTGGGGCCATTCAGACTAGGC | 1.17 | 0.84 | 0.74 | 0.565 | 0.845 | 4.13 | 0.768 | 1.97 | 0.832
CCAGACAGGTGAGAAGGTACCTCAGCCTCGATTA | 0.101 | 0.161 | 0.0168 | 0.0456 | 0.155 | 0.0348 | 0.0556 | -0.437 | -0.352
TCAGACAGGTGTAGGTAACTCAGGTACGCAGTCG | 0.242 | 0.0352 | 0.143 | 1.07 | 0.607 | 0.923 | 0.621 | 0.89 | 0.47
TCATATAGGTAAACACGTGAAAGTCCGTAAGTTA | 0.112 | 0.245 | 0.371 | 1.31 | 0.661 | 0.0438 | 0.238 | 0.885 | 0.164
TCTTGTAGATCAAGCAGGTCAAGAAAGCCTGAGT | 2.28 | 1.43 | 1.35 | 0.714 | 1.66 | 2.01 | 0.223 | 2.28 | 0.53
TCGAGTAGGTTACCAACGGGGCATTCAGCTTTCT | 0.583 | 1.52 | 0.504 | 0.191 | 0.733 | 0.042 | -0.794 | 0.126 | -0.578
TTACCAAGCTGAAAGGTCGTTGATGCACGCCTTG | 1.45 | 1.06 | 0.528 | -0.0422 | 2.04 | 0.936 | -0.608 | 1.07 | 0.539
CGAACGAGGGCATGAGTTCATAGCAAATGCCGAT | 2.53 | 3.42 | 2.88 | 3.85 | 3.03 | 2.73 | 0.469 | 5.62 | 6.18
ACAGACAGGTGAGAGAAGGTAACTCAGCTGGACG | 0.122 | 0.137 | 0.491 | -0.484 | 0.333 | 1.69 | -0.219 | -0.382 | -0.636
AGAACGAGGGCACACTGAGTTGATAGCAGAGTAG | 1.02 | 1.64 | 1.91 | 2.1 | 1.24 | 1.72 | 0.167 | 2.15 | 1.78
CAAACTAGGTCACATAGGTCAAAGTCCGTGCGTA | 4.67 | 5.93 | 6.3 | 2.56 | 5.67 | 4.09 | 1.78 | 6.27 | 3.91
CGAGACAGGTGAGAAGGTAACTCAGCCTCGATTA | 0.319 | 0.434 | 0.338 | -0.6 | 0.212 | 0.0357 | -0.411 | -0.375 | -0.621
CGTCCAAGGTCAAAGGTCCGTGAAGAGATGACGG | 3.99 | 6.31 | 6.35 | 3.54 | 6.84 | 3.99 | 2.24 | 4.62 | 2.87
ATCGAAAGGTCGAAGGTGAGAATACCCACCCGAA | 2.62 | 4.34 | 4.24 | 1.42 | 5.85 | 2.23 | -0.0436 | 2.7 | 0.515
CAAACTAGGTCAAGGTTAAAGTCGGTTTGTGCCA | 3.76 | 4.29 | 5.18 | 1.95 | 3.67 | 3.56 | 1.82 | 3.2 | 1.79
ACTTGTTGGTCAGCTGAGGTCACACACAATTCGG | 4.48 | 4.18 | 4.01 | 1.38 | 3.99 | 5.15 | 5.03 | 4.61 | 3.16
TCAGACAAGTGAAGGTAACTCAGGTACGCAGTCG | -0.322 | 0.211 | 0.249 | 1.1 | 0.825 | 1.1 | -0.375 | 0.46 | -0.0282
CCTACTGGGCCACGAAAGGTCATTGTTTCAGTGA | 4.64 | 4.55 | 4.31 | 0.971 | 5.09 | 3.94 | 0.739 | 4.25 | 2.75
AGAATGCGGTTACCAAAGATCAGGGAAACGCTTG | -0.737 | 0.095 | 0.185 | -0.735 | 0.309 | -0.323 | -1.27 | -0.612 | -1.02
CGAACGAGCGCATGAGTTGATAGCAAATGCCGAT | -0.651 | -0.0221 | -0.247 | 0.162 | -0.236 | -0.516 | -0.891 | -0.307 | -0.0717
TCATATAGGAAAAGGTGAAAGTCGAACGATATGA | 1.17 | 1.38 | 1.12 | 1.03 | 1.86 | 0.964 | -0.616 | 0.862 | 0.135

Sequence | PBM binding z-score [1] | PBM binding z-score [2] | PBM binding z-score [3] | PBM binding z-score [4] | PBM binding z-score [5] | PBM binding z-score [6] | PBM binding z-score [7] | PBM binding z-score [8] | PBM binding z-score [9]
ACCAGTTGGTCAGCTGAGGTCACACACAATTCGG | 4.44 | 4.2 | 4.52 | 1.29 | 4.27 | 5.07 | 5 | 4.45 | 3.47
GCGACTGGGGCATCACCAGGTTACCATAACTTAA | 0.954 | 0.961 | 0.521 | -0.237 | 0.427 | 1.92 | 0.551 | -0.162 | -0.267
CCTACTGGGCAATCAGGTCATTGATATCAACGTT | 2.16 | 1.56 | 1.51 | 0.0815 | 1.06 | 3.13 | 2.55 | 2.83 | 1.29
CCTTACGGGTCACTGACAGGATATAGCATTTGGA | 2.9 | 4.97 | 4.62 | 1.76 | 5.05 | 2.62 | 0.268 | 3.36 | 0.961
GCTAGTTGGGCAGTAAAAGGTCACACACCGGTCG | 5.15 | 5.03 | 4.7 | 0.364 | 5.38 | 3.49 | 1.62 | 3.62 | 1.66
TCTATTAGTTGATTAGGGCAATCGAAACAGCGGA | 0.402 | 0.658 | 0.528 | 0.966 | 0.804 | 0.453 | 0.15 | 0.607 | 0.435
TCATATAGGTAATACAGGTGACAGTCGGCATCTA | 0.657 | 0.874 | 0.762 | 1.5 | 1.08 | 0.809 | 0.0912 | 0.922 | -0.0475
TCTTGTTGATCAAGCAGGTTAAGAAAGCCTGAGT | 0.418 | -0.0831 | -0.348 | 0.561 | 0.248 | 0.444 | -0.1 | 0.244 | 0.0832
CCTGCTAAGTCATGGTCAGCTAATCTACAGTATG | 0.142 | 0.135 | 0.315 | 0.518 | 0.0599 | -0.13 | -0.892 | -0.252 | -0.337
CTCGAAAGGTCGGTTGAGTTGAGTATACGGATAA | 1.34 | 2.4 | 2.35 | 1.33 | 1.81 | 3.4 | 0.44 | 3.45 | 1.37
GCTATTAGTTGAAAGGGCAACCTAATGATTCTCG | 2.01 | 1.35 | 1.38 | 0.966 | 1.24 | 0.901 | -0.0101 | 0.478 | 0.284
CAAACTAGGTCACCGGAGGGTCAAAGTCCGCATG | 5.26 | 7.83 | 6.79 | 1.19 | 5.89 | 4.24 | 2.21 | 5.82 | 2.78
CGTCCAAAGTCAATGCTAGGTCAGTGAAAGCATT | 2.39 | 2.4 | 1.31 | 0.43 | 0.344 | 2.01 | 0.698 | 0.457 | 0.435
CCGATTAGGTTATGGGGCATTCAGGCAACGGTGA | 1.11 | 0.701 | 0.783 | 0.4 | 0.612 | 1.19 | 0.572 | 0.0574 | 0.143
CTAACTAGGTCAAGAGGTCAAAGTCCGCTTCCCG | 5.82 | 8.23 | 7.39 | 2.89 | 8.23 | 4.27 | 2.29 | 6 | 4.55
CAAACTAGGTCACAGAGGTAAAAGTCCGTGCGTA | 3.54 | 4.87 | 5.32 | 1.95 | 3.93 | 3.71 | 1.63 | 4.96 | 2.01
GCATATAGGGAATACAAGGTGAAAGTCCGATTGT | 0.509 | 0.203 | 0.249 | 0.292 | 0.268 | 3.15 | 0.78 | 0.0593 | -0.263
ATCTCTAGGTATGACTCAGTTCAGTGAAGAACGC | 0.676 | 0.285 | 0.329 | 0.685 | 0.0899 | 0.451 | 0.83 | 1.01 | 1.5
TCTAGCAGGCCAGAGTGTCACTCAAGAGGTACGG | 0.119 | 0.145 | 0.167 | -0.194 | 0.302 | -0.304 | -1.19 | -0.00537 | -0.738
ATGTCTAGGTAACCAAGTTCAGTGAATGCCGAAC | 1.34 | 0.808 | 0.759 | 0.268 | 0.737 | 1.42 | 0.382 | 3.97 | 2.08
TCTCGGGGGACACGAAGGTCAGAGCTTTCCAGAG | 4.17 | 4.68 | 5.9 | 1.89 | 3 | 3.32 | 1.58 | 3.72 | 1.76
ATAAGTAGGTTAGCTGGGGTCATTCAGACTAGGC | 3.84 | 4.16 | 2.94 | 1.95 | 5.34 | 5.32 | 3.54 | 5.98 | 4.63
TCATATTGGTAATACAGGTGAAAGTCGGCATCTA | 0.667 | 0.388 | 0.332 | 1.69 | 0.917 | 0.669 | 0.437 | 1.12 | 0.279
GCTTGCGGGTCAAAGGTTATAGCATGAATAGAAT | 2.73 | 6.3 | 4.14 | 2.1 | 8.79 | 3.83 | -0.22 | 5.03 | 0.927
ACTAGTTGGTCAGCTGAGGTTACACACAATTCGG | 2.03 | 1.46 | 1.69 | 0.642 | 1.31 | 3.86 | 1.97 | 1.59 | 1.01
CTACCAAGGTGAACTAGGTCGTTGATTACTATTC | 1.98 | 1.45 | 1.42 | 0.925 | 1.49 | 2.82 | 1.68 | 3.56 | 0.82
